MITF inh: human MITF inhibition, primary screen. O75030. AlphaScreen MITF homodimerization, bead proximity signal. hit rate 0.91% among 650,000. inhibition, % at 2.6 µM; in the data active = inhibition above about 50%;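 also: 0% = vehicle wells with protein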
GPR151 ag: activates the human receptor GPR151; hit rate 1% among 650,000; PathHunter beta-arrestin GPR151 cells, luminescence; Q8TDV0; activation, % at 11.2 µM; in the data active = activation above about 4.9%;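 also: 0% = median of compound wells and 100% = cells with positive control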
Target sequence (Q8TDV0 whole entry, looked up): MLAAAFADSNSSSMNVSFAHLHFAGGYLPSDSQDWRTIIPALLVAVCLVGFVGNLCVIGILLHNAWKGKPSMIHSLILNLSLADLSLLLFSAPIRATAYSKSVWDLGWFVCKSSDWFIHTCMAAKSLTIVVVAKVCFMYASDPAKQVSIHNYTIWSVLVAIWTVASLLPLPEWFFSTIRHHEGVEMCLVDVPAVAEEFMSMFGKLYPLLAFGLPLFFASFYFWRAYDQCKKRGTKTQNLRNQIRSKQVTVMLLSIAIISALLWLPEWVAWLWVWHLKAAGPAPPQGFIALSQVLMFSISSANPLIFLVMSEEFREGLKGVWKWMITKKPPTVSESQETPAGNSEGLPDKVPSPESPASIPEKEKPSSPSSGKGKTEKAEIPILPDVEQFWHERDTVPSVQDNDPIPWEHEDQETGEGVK
TEAD-YAP inh: TEAD-YAP interaction inhibition. HEK-TIYL cells, TEAD-Gal4/YAP UAS-luciferase luminescence. inhibition, % at 9.12 µM. hit rate 1.4% among 640,000. AID 1259422; in the data active = inhibition above about 32%;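 also: 0% = median of test compound wells and 100% = reference inhibitor wells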
FBW7 activator: human FBW7 E3 ligase activation, primary screen. hit rate 0.13% among 650,000. AID 1259310. normalized activity (activation), % at 26.1 µM. AlphaScreen FBW7–phospho-cyclin E peptide binding, activator screen; in the data active = normalized activity above about 1.9%;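 also: purified mutant Fbw7 with reduced substrate affinity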
GPR151 confirm: human GPR151 activation, confirmation screen. 6,700 tested, under 10 active. shares compounds with GPR151 ag. GPR151 PathHunter beta-arrestin cells, luminescence, 90 min; % of EA-reagent control over plate median. activation, % at 11.2 µM;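 active = mean percent activation across replicates above the confirmation screen cutoff of 4.91%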
GPR119 counter: GPR119 activation, counter-screen for GPR151 activators. activation, % at 11.2 µM. shares compounds with GPR151 ag. AID 1508611. GPR119 PathHunter beta-arrestin cells, luminescence, 90 min; 0 = compound-well median, 100 = enzyme-acceptor control. hit rate 0.3% among 6,700;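 active = mean percent activation in the counterscreen above 29.09%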;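 also: counterscreen on off-target GPR119 to flag nonselective hits from the GPR151 activator screen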
Starred values were filed as active, the others as inactive; . = no result shown; ! = a repeat was not active. Shown are actives, neighbours in structure and some others; about 3.5% of the full set was active somewhere.

SMILES	MITF inh	GPR151 ag	TEAD-YAP inh	FBW7 activator	GPR151 confirm	GPR119 counter
Cc1ccc(CNS(=O)(=O)c2ccc3c(c2)CC(=O)N3)cc1	-9	0	-8	0	.	.
CCOC(=O)c1ccc(NC(=O)C(=O)Nc2ccc3nc4n(c(=O)c3c2)CCCCC4)cc1	-2	-1	7	0	.	.
O=C(Cc1ccc2c(c1)CCCC2)Nc1nccs1	11	-1	-8	0	.	.
CNC(=O)C(=O)Nc1ccc(Cl)c(C(F)(F)F)c1	9	0	-7	0	.	.
COc1cc(NC(=O)NCc2cccs2)c2ncccc2c1	-1	5.6*	8	-1	0	-4
COCCCN1C(=O)C(=O)/C(=C(\O)c2ccccc2)C1c1ccc(C(C)C)cc1 (configuration not stated)	5	5.3*	9	0	-1	-5
Cc1ccccc1S(=O)(=O)Cc1ccc(C(=O)NC2CCCCC2)o1	6	7.1*	13	0	0	-9
CCOC(=O)C1=C(O)/C(=C/c2ccc(C(=O)OC)cc2)SC1=NC(=O)c1ccccc1	4	6.7*	0	0	0	-2
O=C(Cn1cncn1)NN=C1c2ccccc2-c2ccccc21	-3	5.2*	-5	0	1	6
Cc1ccc(NS(=O)(=O)c2cccc3nonc23)cc1F	-2	0	8	0	.	.
O=C(c1ccc([N+](=O)[O-])cc1)N1CCC(C(=O)N2CCN(c3ccccc3)CC2)CC1	10	11*	1	0	0	0
COc1ccc2c(c1)sc(=NC(=O)CS(=O)(=O)c1ccc(F)cc1)n2C	4	5.8*	6	-1	1	8
COc1ccc(/C=N/NC(=O)COc2cccc(C)c2)cc1O	1	14*	2	0	1	-2
O=C(c1cc2n(n1)C(C(F)(F)F)CC(c1ccc(F)cc1)N2)N1CCOCC1 (configuration not stated)	0	4	2	0	.	.
CCCc1oc2c(cc(NS(=O)(=O)c3ccc(OC)cc3)c3ccccc32)c1C(=O)OCC	5	0	11	0	.	.
COc1ccc(OC)c(C2C(C#N)=C(N)N(N(C)C)C3=C2C(=O)CC(C)(C)C3)c1 (configuration not stated)	6	0	6	0	.	.
Cc1cc(=O)n2nc(N3CCCC(C(=O)N4CCN(c5ccccc5)CC4)C3)sc2n1 (configuration not stated)	10	0	2	0	.	.
CCN(CC)c1ccc2c(C)cc(=O)oc2c1	-5	2	-13	1	.	.
Cc1ccc(C(=O)Nc2ccc(C(=O)CN3C(=O)CSC3=O)cc2)cc1	24	5.8*	-2	0	-1	-4
O=C(COc1ccc(Cl)cc1Cl)N/N=C\c1ccc([N+](=O)[O-])s1	7	5.7*	10	0	-1	-12
Cc1ccc(-c2csc(N3C(=O)CNC3=S)n2)cc1	16	5.7*	-46	0	-2	-19
CC(=O)N(/C=C1\Sc2ccccc2C1=O)c1ccc(C(=O)O)cc1	13	-4	-5	0	.	.
O=C(NCCO)c1cccc(N2C(=O)c3ccccc3C2=O)c1	1	7.6*	3	0	0	3
CCN(CC)C(=O)C1CCCN(c2nc(C)cc(Nc3ccc(Oc4ccccc4)cc3)n2)C1 (configuration not stated)	-2	12*	14	0	1	4
Cc1cc2n(n1)C(c1cccc(O)c1)Nc1ccccc1-2 (configuration not stated)	11	7.9*	7	0	0	3
SMILES	MITF inh	GPR151 ag	TEAD-YAP inh	FBW7 activator	GPR151 confirm	GPR119 counter
CCCC1=NN2C(=N)/C(=C/c3ccc(N(C)C)cc3)C(=O)N=C2S1	7	1	2	0	.	.
CCN(CC)S(=O)(=O)c1cccc(C(=O)Nc2cccc(NC(=O)c3cccc(S(=O)(=O)N(CC)CC)c3)n2)c1	2	0	12	0	.	.
CCC(C)NC(=O)c1sc2nc(C)nc(N3CCC(C)CC3)c2c1C (configuration not stated)	5	6.9*	0	0	0	-1
CN(C)c1ccc(/C=N/NC(=O)c2cc(O)cc(O)c2)cc1	22	-2	2	1	.	.
CC(C)n1cnc2c(NCCc3ccc(O)cc3)nc(-c3cccc(N)c3)nc21	8	0	12	0	.	.
NC(COP(=O)(O)O)C(=O)O (configuration not stated)	28	5.5*	8	0	0	4
Cc1cc(Nc2ccc3c(c2)OCO3)nc(Nc2ccc(-n3ccnc3)cc2)n1	19	0	-33	0	.	.
Cc1ccc(OCCN2CCCC2)c([N+](=O)[O-])c1	46	5.3*	0	0	0	-7
Cc1ccc(-c2ncn(-c3ccc(Nc4cc(Nc5ccccc5C(N)=O)c(C5CC5)cn4)cc3)n2)cn1	-14	-1	22	0	.	.
c1ccc(OCCNc2nc(Nc3ccc(N4CCOCC4)cc3)nc3c2ncn3-c2ccsc2)cc1	17	-2	-1	0	.	.
COCCn1c(=NC(=O)CCS(=O)(=O)c2ccccc2)sc2cc(OC)ccc21	2	6.7*	1	0	0	6
O=C(NC1CCOC1)c1cc(COc2ccc3ncccc3c2)on1 (configuration not stated)	-3	5.2*	19	0	0	-13
COc1cccc(NC(=O)c2ccc(F)c(S(=O)(=O)N3CCc4ccccc4C3)c2)c1	2	1	-7	0	.	.
O=C(NCc1ccc(F)cc1)c1ccc(=O)[nH]c1	-5	-1	-3	0	.	.
CCCc1nnc(SCc2ccc(Br)cc2)n1N	0	8.4*	-8	0	-1	10
COc1ccccc1C(=O)NC(=S)Nc1ccc(Br)c(C)n1	10	5.2*	-3	0	0	4
O=S(=O)(Cc1ccccc1)N1CCC(Cc2ccccc2)CC1	-4	1	3	0	.	.
CCCN(CCO)Cc1ccc(Cl)c(Cl)c1	16	2	7	0	.	.
COc1ccc(NC(=O)CSc2nnc(CNC(=O)c3ccco3)n2-c2cccc(C(F)(F)F)c2)cc1	-8	0	1	0	.	.
Cc1sc2nc(SCC(=O)N3CCCCC3C)nc(N)c2c1C (configuration not stated)	1	11*	-5	0	0	3
CC(C)Oc1ccc(C2CC(=O)NC(=O)C2)cc1	24	6.7*	0	1	0	13
NS(=O)(=O)c1ccc(NC(=S)NCc2ccc3c(c2)OCO3)cc1	-12	9.1*	-2	0	0	2
Cc1cc(=O)nc2c3ccccc3n(CC(=O)N3CC(C)CC(C)C3)n12 (configuration not stated)	10	0	7	1	.	.
CC(=O)NCC1CCCN(c2nc3nonc3nc2N2CCCCCC2)C1 (configuration not stated)	-9	-1	5	0	.	.

Source: PubChem
